Assay results taken from the supplement of paper PMC7057948, “A genome-wide approach for identification and characterisation of metabolite-inducible systems” (Nature Communications, 2020).

How the values were obtained:
Settings in all cases: inducer concentration 5 mM; 6 h; Cupriavidus necator H16; minimal medium + 0.4% gluconate
[1] = test system: AcoR/P_H16_RS19445 acetoin biosensor (pEH052); test: relative induction of RFP reporter vs primary effector (background-corrected); higher = stronger activation of the biosensor
Procedure: (§1)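 C. necator H16 strains, each carrying one of 21 transcription factor/inducible promoter–mRFP biosensor plasmids, were grown in minimal medium in 96-well plates (robotic platform). Each was exposed to 46 structurally or metabolically related compounds at 5 mM at 30 °C. OD-normalised RFP fluorescence was read 6 h later and expressed as relative induction (%) = 100 × (FL compound − FL uninduced)/(FL primary inducer − FL uninduced); mean of n=4.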

[2] = test system: AraC/P_araBAD L-arabinose biosensor (pEH176); test: as above
Procedure: as §1

[3] = test system: BenM/P_H16_RS09790 benzoate biosensor (pEH148); test: as above
Procedure: as §1

[4] = test system: FdsR/P_H16_RS03165 formate biosensor (pEH134); test: as above
Procedure: as §1

[5] = test system: GabR/P_H16_RS23655 GABA biosensor (pEH256); test: as above
Procedure: as §1

[6] = test system: HpdR/P_H16_RS18295 3-hydroxypropanoate biosensor (pEH010); test: as above
Procedure: as §1

[7] = test system: KynR/P_H16_RS14030 L-kynurenine biosensor (pEH136); test: as above
Procedure: as §1

[8] = test system: NahR/P_H16_RS08125 salicylate biosensor (pEH042); test: as above
Procedure: as §1

[9] = test system: OapR/P_H16_RS01330 beta-alanine biosensor (pEH147); test: as above
Procedure: as §1

[10] = test system: PcaQ/P_H16_RS30145 3,4-dihydroxybenzoate biosensor (pEH161); test: as above
Procedure: as §1

[11] = test system: PhhR/P_H16_RS18365 L-phenylalanine biosensor (pEH137); test: as above
Procedure: as §1

[12] = test system: SauR/P_H16_RS13695 sulfonatoacetate biosensor (pEH157); test: as above
Procedure: as §1

[13] = test system: TtdR/P_H16_RS10665 tartrate biosensor (pEH083); test: as above
Procedure: as §1

[14] = test system: XdhR/P_H16_RS05055 xanthine biosensor (pEH154); test: as above
Procedure: as §1

[15] = test system: heterologous inducible system pEH002 (rhamnose/acrylate/cumate/itaconate set); test: as above
Procedure: as §1

[16] = test system: heterologous inducible system pEH020 (rhamnose/acrylate/cumate/itaconate set); test: as above
Procedure: as §1

[17] = test system: heterologous inducible system pEH040 (rhamnose/acrylate/cumate/itaconate set); test: as above
Procedure: as §1

[18] = test system: heterologous inducible system pEH086 (rhamnose/acrylate/cumate/itaconate set); test: as above
Procedure: as §1

[19] = test system: AcoR/P_H16_RS19445 acetoin biosensor (pEH052); test: relative induction of RFP reporter vs primary effector; higher = stronger activation
Procedure: (§2)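 Orthogonality screen of 21 primary inducers against 21 transcription factor/inducible promoter–mRFP biosensors in C. necator H16 in minimal medium, robotic 96-well format, 5 mM inducer, 30 °C. OD-normalised RFP fluorescence was read 6 h later and expressed as relative induction (%) = 100 × (FL compound − FL uninduced)/(FL primary inducer − FL uninduced); mean of n=4. Cognate pairs (100% by definition) omitted.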

[20] = test system: AraC/P_araBAD L-arabinose biosensor (pEH176); test: as above
Procedure: as §2

[21] = test system: BadR/P_H16_RS27200 cyclohexanecarboxylate biosensor (pEH159); test: as above
Procedure: as §2

[22] = test system: BenM/P_H16_RS09790 benzoate biosensor (pEH148); test: as above
Procedure: as §2

[23] = test system: GabR/P_H16_RS23655 GABA biosensor (pEH256); test: as above
Procedure: as §2

[24] = test system: HpdA/P_H16_RS24175 L-tyrosine biosensor (pEH158); test: as above
Procedure: as §2

[25] = test system: NahR/P_H16_RS08125 salicylate biosensor (pEH042); test: as above
Procedure: as §2

[26] = test system: OapR/P_H16_RS01330 beta-alanine biosensor (pEH147); test: as above
Procedure: as §2

[27] = test system: PcaQ/P_H16_RS30145 3,4-dihydroxybenzoate biosensor (pEH161); test: as above
Procedure: as §2

[28] = test system: PhgR/P_H16_RS05530 phenylglyoxylate biosensor (pEH155); test: as above
Procedure: as §2

[29] = test system: SauR/P_H16_RS13695 sulfonatoacetate biosensor (pEH157); test: as above
Procedure: as §2

[30] = test system: TtdR/P_H16_RS10665 tartrate biosensor (pEH083); test: as above
Procedure: as §2

[31] = test system: XdhR/P_H16_RS05055 xanthine biosensor (pEH154); test: as above
Procedure: as §2

[32] = test system: heterologous L-rhamnose-inducible system; test: as above
Procedure: as §2

[33] = test system: heterologous acrylate-inducible system; test: as above
Procedure: as §2

[34] = test system: heterologous cumate-inducible system; test: as above
Procedure: as §2

[35] = test system: heterologous itaconate-inducible system; test: as above
Procedure: as §2

[36] = test system: PhgR/P_H16_RS05530 phenylglyoxylate biosensor (pEH155); test: relative induction of RFP reporter vs primary effector (background-corrected); higher = stronger activation of the biosensor
Procedure: as §1
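Wherever relative induction of RFP reporter vs primary effector (background-corrected) is given: RFP excited at 585 nm with emission read at 620 nm, culture medium blanks subtracted from fluorescence and absorbance prior to normalisation.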

## O=CC(=O)O [glyoxylate]
[1]
  relative induction of RFP reporter: -0.798%
[2]
  relative induction of RFP reporter: 0.00961%
[3]
  relative induction of RFP reporter: -0.0259%
[4]
  relative induction of RFP reporter: -3.09%
[5]
  relative induction of RFP reporter: -0.762%
[6]
  relative induction of RFP reporter: -0.292%
[7]
  relative induction of RFP reporter: -0.15%
[8]
  relative induction of RFP reporter: 0.0197%
[9]
  relative induction of RFP reporter: 0.146%
[10]
  relative induction of RFP reporter: 0.0806%
[11]
  relative induction of RFP reporter: 0.0787%
[12]
  relative induction of RFP reporter: -0.00107%
[13]
  relative induction of RFP reporter: 0.296%
[14]
  relative induction of RFP reporter: -0.199%
[15]
  relative induction of RFP reporter: 0.0215%
[16]
  relative induction of RFP reporter: -0.333%
[17]
  relative induction of RFP reporter: -0.263%
[18]
  relative induction of RFP reporter: 0.035%

## O=CO [formate]
[19]
  relative induction of RFP reporter: -0.63%
[20]
  relative induction of RFP reporter: -0.0317%
[21]
  relative induction of RFP reporter: -0.738%
[22]
  relative induction of RFP reporter: 0.0137%
[23]
  relative induction of RFP reporter: -0.53%
[24]
  relative induction of RFP reporter: -0.107%
[25]
  relative induction of RFP reporter: 0.0105%
[26]
  relative induction of RFP reporter: 0.208%
[27]
  relative induction of RFP reporter: -0.0432%
[28]
  relative induction of RFP reporter: -0.511%
[29]
  relative induction of RFP reporter: 0.0555%
[30]
  relative induction of RFP reporter: 0.287%
[31]
  relative induction of RFP reporter: -0.347%
[32]
  relative induction of RFP reporter: 0.0165%
[33]
  relative induction of RFP reporter: -0.251%
[34]
  relative induction of RFP reporter: -0.422%
[35]
  relative induction of RFP reporter: 0.516%

## O=C(O)c1cccnc1 [nicotinate]
[1]
  relative induction of RFP reporter: -2.26%
[2]
  relative induction of RFP reporter: 0.00152%
[3]
  relative induction of RFP reporter: 1.95%
[4]
  relative induction of RFP reporter: 113%
[5]
  relative induction of RFP reporter: -1.65%
[6]
  relative induction of RFP reporter: 0.0215%
[7]
  relative induction of RFP reporter: -0.289%
[8]
  relative induction of RFP reporter: 0.0131%
[9]
  relative induction of RFP reporter: -0.669%
[10]
  relative induction of RFP reporter: -0.0619%
[36]
  relative induction of RFP reporter: -0.587%
[11]
  relative induction of RFP reporter: -0.498%
[12]
  relative induction of RFP reporter: 0.0909%
[13]
  relative induction of RFP reporter: -0.44%
[14]
  relative induction of RFP reporter: 0.0721%
[15]
  relative induction of RFP reporter: 0.0144%
[16]
  relative induction of RFP reporter: -1.31%
[17]
  relative induction of RFP reporter: -1.49%
[18]
  relative induction of RFP reporter: 0.0778%

## O=C(O)C(=O)c1ccccc1 [phenylglyoxylate]
[19]
  relative induction of RFP reporter: -2.12%
[20]
  relative induction of RFP reporter: -0.003%
[21]
  relative induction of RFP reporter: -0.214%
[22]
  relative induction of RFP reporter: 16.8%
[23]
  relative induction of RFP reporter: -2.13%
[24]
  relative induction of RFP reporter: -0.159%
[25]
  relative induction of RFP reporter: 0.00691%
[26]
  relative induction of RFP reporter: -1.44%
[27]
  relative induction of RFP reporter: -0.114%
[29]
  relative induction of RFP reporter: 0.0193%
[30]
  relative induction of RFP reporter: -0.379%
[31]
  relative induction of RFP reporter: -1.19%
[32]
  relative induction of RFP reporter: -0.00891%
[33]
  relative induction of RFP reporter: -2.28%
[34]
  relative induction of RFP reporter: -1.12%
[35]
  relative induction of RFP reporter: -0.288%
